Results published in article PMC7862700, “An all-to-all approach to the identification of sequence-specific readers for epigenetic DNA modifications on cytosine”.

Assays:
Experiment in all cases: DAPPL (digital affinity profiling via proximity ligation, sequencing); 10 mM Tris-HCl pH 7.5, 50 mM NaCl, 1 mM DTT, 4% glycerol, room temperature, 30 min; GST-TFs on glutathione beads, 16-mer random dsDNA library, 0.1% formaldehyde crosslink after washing; high values mean tight binding
FEV = molecular target: T1, FEV (Homo sapiens, UniProt Q99581 1-238); settings: protein: recombinant; tags: N-terminal GST; dsDNA, one strand shown
T1 sequence: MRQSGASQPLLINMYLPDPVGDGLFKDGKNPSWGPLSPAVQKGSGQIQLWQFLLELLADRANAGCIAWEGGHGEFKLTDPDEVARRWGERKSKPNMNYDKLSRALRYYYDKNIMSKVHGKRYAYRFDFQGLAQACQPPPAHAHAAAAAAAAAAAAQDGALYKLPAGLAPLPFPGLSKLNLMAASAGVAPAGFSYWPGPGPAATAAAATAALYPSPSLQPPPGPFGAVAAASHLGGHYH
Procedure, shortened: (§1)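 Human transcription factors fused to GST were expressed in yeast, captured on glutathione beads, given DNA barcodes and pooled with a GST-only negative control. Pools were incubated with 200 nmole of a 16-mer random double-stranded DNA library in Tris/NaCl/DTT/glycerol buffer at room temperature for 30 min. They were then washed, crosslinked with 0.1% formaldehyde, proximity-ligated (BsaI/T4 ligase, 1 h, 37 °C), PCR-amplified and sequenced on an Illumina NextSeq500. Binding signal is each 6-mer's read frequency for a factor divided by its frequency for the GST control.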

ETV5 = ETV5 (Homo sapiens, UniProt P41161 1-510); settings: protein: recombinant; tags: N-terminal GST; dsDNA, one strand shown
Procedure, shortened: as §1

HSF1 = HSF1 (Homo sapiens, UniProt Q00613 1-529); settings: protein: recombinant; tags: N-terminal GST; chain copies: 3; dsDNA, one strand shown
Procedure, shortened: as §1

SPIC = molecular target: T2, SPIC (Homo sapiens, UniProt Q8N5J4 1-248); settings: protein: recombinant; tags: N-terminal GST; dsDNA, one strand shown
T2 sequence: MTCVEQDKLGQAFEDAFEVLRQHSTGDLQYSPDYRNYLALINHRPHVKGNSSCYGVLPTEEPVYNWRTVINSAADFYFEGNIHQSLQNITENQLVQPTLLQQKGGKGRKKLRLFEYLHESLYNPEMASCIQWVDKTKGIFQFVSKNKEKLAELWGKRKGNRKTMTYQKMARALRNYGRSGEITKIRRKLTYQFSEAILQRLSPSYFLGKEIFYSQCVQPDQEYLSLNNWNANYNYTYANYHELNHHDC
Procedure, shortened: as §1

ELF4 = ELF4 (Homo sapiens, UniProt Q99607 1-663); settings: protein: recombinant; tags: N-terminal GST; dsDNA, one strand shown
Procedure, shortened: as §1

ELK4 = molecular target: T3, ELK4 (Homo sapiens, UniProt P28324-2 1-405); settings: protein: recombinant; tags: N-terminal GST; dsDNA, one strand shown
T3 sequence: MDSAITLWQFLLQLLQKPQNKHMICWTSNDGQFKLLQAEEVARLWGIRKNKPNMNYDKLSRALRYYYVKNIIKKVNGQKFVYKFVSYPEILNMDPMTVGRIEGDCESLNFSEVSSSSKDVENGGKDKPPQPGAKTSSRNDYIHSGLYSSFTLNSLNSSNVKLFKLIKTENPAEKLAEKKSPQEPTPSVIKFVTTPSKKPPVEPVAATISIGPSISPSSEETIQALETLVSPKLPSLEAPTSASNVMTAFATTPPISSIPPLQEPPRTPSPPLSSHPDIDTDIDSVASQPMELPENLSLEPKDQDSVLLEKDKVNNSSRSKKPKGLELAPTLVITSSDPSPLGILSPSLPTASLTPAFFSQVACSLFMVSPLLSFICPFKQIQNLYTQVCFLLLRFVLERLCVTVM
Procedure, shortened: as §1

ETV2 = molecular target: T4, ETV2 (Homo sapiens, UniProt O00321 1-342); settings: protein: recombinant; tags: N-terminal GST; dsDNA, one strand shown
T4 sequence: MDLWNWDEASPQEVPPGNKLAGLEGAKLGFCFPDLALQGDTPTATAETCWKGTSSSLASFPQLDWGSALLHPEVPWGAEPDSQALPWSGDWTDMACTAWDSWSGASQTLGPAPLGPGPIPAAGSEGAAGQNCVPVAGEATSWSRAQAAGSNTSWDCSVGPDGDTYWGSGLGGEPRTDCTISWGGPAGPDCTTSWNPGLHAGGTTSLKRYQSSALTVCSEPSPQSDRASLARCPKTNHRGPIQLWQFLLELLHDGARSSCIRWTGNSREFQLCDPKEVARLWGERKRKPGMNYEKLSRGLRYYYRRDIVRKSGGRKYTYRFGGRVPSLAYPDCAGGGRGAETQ
Procedure, shortened: as §1

ELF3 = molecular target: T5, ELF3 (Homo sapiens, UniProt P78545 1-371); settings: protein: recombinant; tags: N-terminal GST; dsDNA, one strand shown
T5 sequence: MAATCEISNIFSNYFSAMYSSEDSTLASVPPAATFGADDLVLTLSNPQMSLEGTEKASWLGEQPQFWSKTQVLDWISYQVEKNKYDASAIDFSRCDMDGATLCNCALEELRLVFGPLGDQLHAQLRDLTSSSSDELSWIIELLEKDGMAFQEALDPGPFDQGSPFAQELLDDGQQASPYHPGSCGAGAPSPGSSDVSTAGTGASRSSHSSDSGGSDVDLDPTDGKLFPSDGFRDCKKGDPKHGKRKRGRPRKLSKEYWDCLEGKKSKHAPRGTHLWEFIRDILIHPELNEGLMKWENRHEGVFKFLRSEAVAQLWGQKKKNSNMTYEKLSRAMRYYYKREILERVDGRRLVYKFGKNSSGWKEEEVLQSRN
Procedure, shortened: as §1

CRX = CRX (Homo sapiens, UniProt O43186 1-299); settings: protein: recombinant; tags: N-terminal GST; dsDNA, one strand shown
Procedure, shortened: as §1

ETV1 = ETV1 (Homo sapiens, UniProt P50549 1-477); settings: protein: recombinant; tags: N-terminal GST; dsDNA, one strand shown
Procedure, shortened: as §1

ERF = molecular target: T6, ERF (Homo sapiens, UniProt P50548 1-548); settings: protein: recombinant; tags: N-terminal GST; dsDNA, one strand shown
T6 sequence: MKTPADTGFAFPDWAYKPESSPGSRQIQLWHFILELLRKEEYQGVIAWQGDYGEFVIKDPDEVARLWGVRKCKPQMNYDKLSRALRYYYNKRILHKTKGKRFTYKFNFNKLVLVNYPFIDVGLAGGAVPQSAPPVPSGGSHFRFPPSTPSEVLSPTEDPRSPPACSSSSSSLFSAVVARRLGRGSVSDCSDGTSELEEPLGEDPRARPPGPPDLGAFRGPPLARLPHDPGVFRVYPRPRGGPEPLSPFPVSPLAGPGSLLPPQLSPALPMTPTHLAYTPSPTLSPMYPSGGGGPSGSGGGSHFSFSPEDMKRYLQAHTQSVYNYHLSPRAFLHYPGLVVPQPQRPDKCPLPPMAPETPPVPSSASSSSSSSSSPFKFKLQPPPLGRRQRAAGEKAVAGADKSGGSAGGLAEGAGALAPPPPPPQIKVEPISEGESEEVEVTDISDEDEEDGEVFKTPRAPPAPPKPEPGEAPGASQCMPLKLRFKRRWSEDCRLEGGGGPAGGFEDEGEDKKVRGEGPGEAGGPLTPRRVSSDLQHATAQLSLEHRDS
Procedure, shortened: as §1

ETV3L = molecular target: T7, ETV3L (Homo sapiens, UniProt Q6ZN32 1-361); settings: protein: recombinant; tags: N-terminal GST; dsDNA, one strand shown
T7 sequence: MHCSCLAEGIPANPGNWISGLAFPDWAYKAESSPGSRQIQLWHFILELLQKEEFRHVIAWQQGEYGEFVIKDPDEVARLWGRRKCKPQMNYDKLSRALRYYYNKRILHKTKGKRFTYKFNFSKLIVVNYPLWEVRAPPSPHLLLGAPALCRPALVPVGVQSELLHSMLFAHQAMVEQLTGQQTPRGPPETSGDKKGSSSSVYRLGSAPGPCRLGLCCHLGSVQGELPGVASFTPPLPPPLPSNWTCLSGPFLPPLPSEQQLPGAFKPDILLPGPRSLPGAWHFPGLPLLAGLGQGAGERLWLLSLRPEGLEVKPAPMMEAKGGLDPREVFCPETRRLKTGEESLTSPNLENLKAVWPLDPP
Procedure, shortened: as §1

ETS2 = molecular target: T8, ETS2 (Homo sapiens, UniProt P15036 1-469); settings: protein: recombinant; tags: N-terminal GST; dsDNA, one strand shown
T8 sequence: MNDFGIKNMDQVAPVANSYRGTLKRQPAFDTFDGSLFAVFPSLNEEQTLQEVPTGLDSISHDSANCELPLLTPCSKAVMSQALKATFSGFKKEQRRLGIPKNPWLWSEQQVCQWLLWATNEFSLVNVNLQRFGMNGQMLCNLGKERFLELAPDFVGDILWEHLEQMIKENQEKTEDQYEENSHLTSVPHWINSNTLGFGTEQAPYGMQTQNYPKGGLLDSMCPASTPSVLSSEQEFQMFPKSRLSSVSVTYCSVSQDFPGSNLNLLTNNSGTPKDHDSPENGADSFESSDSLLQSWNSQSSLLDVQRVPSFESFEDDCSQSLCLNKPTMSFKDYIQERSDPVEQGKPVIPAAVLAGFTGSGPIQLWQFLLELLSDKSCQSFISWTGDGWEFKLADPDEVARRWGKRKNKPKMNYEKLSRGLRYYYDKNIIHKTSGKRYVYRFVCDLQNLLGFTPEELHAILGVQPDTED
Procedure, shortened: as §1

SPDEF = molecular target: T9, SPDEF (Homo sapiens, UniProt O95238 1-335); settings: protein: recombinant; tags: N-terminal GST; dsDNA, one strand shown
T9 sequence: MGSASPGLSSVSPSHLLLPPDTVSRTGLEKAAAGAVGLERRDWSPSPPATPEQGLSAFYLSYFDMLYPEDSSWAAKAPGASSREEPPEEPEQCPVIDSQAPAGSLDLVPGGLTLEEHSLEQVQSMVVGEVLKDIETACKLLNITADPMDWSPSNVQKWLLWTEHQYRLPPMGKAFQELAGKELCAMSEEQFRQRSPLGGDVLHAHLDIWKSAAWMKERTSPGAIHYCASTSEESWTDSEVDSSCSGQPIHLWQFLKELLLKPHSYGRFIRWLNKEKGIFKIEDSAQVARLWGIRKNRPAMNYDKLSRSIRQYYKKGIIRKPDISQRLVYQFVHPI
Procedure, shortened: as §1

ETV7 = molecular target: T10, ETV7 (Homo sapiens, UniProt Q9Y603 1-341); settings: protein: recombinant; tags: N-terminal GST; dsDNA, one strand shown
T10 sequence: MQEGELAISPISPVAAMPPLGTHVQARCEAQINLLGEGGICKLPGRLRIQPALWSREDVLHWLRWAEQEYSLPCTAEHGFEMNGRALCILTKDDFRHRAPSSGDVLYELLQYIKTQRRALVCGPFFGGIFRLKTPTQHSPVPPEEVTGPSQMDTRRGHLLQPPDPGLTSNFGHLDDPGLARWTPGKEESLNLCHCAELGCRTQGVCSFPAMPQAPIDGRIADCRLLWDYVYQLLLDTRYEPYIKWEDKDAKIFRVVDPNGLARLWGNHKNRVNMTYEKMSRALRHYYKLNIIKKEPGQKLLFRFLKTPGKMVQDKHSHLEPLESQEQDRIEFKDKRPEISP
Procedure, shortened: as §1

ELF5 = molecular target: T11, ELF5 (Homo sapiens, UniProt Q9UKW6-2 1-255); settings: protein: recombinant; tags: N-terminal GST; dsDNA, one strand shown
T11 sequence: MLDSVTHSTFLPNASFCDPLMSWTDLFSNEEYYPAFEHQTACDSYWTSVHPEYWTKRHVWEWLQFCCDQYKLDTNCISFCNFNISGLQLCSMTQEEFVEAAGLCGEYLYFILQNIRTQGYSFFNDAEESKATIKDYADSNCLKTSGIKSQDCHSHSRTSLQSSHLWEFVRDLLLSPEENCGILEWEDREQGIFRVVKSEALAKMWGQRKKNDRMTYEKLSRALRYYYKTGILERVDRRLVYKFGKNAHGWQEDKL
Procedure, shortened: as §1

ETV3 = molecular target: T12, ETV3 (Homo sapiens, UniProt P41162-2 1-143); settings: protein: recombinant; tags: N-terminal GST; dsDNA, one strand shown
T12 sequence: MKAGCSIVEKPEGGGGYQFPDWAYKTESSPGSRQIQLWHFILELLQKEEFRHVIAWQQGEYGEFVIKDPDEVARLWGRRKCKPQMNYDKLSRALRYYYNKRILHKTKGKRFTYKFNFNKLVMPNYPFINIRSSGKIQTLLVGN
Procedure, shortened: as §1

ETV6 = ETV6 (Homo sapiens, UniProt P41212 1-452); settings: protein: recombinant; tags: N-terminal GST; dsDNA, one strand shown
Procedure, shortened: as §1

Chain of ETV1 (P50549 whole entry): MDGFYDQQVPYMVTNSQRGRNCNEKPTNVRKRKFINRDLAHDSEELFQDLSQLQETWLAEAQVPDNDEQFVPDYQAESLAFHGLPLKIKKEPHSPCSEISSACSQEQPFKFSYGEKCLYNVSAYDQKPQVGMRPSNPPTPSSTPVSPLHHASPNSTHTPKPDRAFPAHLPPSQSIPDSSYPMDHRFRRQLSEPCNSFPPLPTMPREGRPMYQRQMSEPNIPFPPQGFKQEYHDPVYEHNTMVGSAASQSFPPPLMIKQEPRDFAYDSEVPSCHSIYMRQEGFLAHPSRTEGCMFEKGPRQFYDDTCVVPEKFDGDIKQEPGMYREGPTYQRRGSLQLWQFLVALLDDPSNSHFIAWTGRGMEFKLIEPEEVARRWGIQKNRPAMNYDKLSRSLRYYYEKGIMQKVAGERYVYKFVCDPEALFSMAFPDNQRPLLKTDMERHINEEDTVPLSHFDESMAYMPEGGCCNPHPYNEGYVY
Chain of ETV5 (P41161 whole entry): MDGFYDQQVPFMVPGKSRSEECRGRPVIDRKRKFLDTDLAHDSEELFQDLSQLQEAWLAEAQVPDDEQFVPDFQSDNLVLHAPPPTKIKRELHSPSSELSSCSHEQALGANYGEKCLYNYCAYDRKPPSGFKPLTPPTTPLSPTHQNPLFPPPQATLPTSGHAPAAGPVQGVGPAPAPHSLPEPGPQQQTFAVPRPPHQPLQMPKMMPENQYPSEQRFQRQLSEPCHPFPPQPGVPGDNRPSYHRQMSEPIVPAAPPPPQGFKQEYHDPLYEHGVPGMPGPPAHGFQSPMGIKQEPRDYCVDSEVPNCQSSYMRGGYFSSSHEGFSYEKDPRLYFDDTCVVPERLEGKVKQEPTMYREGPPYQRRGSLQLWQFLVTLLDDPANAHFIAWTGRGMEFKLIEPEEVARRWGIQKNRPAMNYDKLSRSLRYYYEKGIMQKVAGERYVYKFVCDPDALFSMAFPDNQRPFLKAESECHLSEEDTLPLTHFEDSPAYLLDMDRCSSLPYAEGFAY
Chain of ETV6 (P41212 whole entry): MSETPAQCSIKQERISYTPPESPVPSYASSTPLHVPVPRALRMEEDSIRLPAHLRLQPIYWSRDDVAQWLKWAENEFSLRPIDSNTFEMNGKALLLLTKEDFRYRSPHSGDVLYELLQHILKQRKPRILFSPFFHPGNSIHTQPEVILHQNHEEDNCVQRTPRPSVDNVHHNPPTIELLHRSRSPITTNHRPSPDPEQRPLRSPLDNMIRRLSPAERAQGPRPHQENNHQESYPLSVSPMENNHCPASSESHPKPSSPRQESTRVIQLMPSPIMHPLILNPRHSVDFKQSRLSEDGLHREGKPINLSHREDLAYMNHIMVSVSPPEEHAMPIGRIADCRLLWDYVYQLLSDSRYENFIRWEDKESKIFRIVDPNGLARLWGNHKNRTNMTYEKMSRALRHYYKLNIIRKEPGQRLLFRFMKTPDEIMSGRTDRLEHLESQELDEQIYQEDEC
Chain of ELF4 (Q99607 whole entry): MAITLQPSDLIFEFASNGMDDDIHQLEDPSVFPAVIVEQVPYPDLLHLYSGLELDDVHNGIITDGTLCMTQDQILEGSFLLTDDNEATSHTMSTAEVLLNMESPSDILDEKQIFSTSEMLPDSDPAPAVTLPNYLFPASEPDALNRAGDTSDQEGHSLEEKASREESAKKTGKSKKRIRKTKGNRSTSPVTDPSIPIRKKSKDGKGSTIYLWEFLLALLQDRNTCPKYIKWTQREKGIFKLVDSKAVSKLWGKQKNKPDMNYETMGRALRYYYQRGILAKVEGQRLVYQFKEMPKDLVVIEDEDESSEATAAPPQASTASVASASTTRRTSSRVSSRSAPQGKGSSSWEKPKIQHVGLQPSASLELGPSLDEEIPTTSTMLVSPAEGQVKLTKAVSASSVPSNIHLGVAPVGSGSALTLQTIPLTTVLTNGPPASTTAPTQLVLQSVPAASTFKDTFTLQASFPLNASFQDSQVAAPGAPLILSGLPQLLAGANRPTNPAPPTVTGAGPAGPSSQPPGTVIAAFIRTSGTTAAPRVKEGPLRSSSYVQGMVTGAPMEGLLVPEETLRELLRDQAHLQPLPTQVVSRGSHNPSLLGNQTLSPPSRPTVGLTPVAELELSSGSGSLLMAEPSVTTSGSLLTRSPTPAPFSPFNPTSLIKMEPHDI
Chain of HSF1 (Q00613 whole entry): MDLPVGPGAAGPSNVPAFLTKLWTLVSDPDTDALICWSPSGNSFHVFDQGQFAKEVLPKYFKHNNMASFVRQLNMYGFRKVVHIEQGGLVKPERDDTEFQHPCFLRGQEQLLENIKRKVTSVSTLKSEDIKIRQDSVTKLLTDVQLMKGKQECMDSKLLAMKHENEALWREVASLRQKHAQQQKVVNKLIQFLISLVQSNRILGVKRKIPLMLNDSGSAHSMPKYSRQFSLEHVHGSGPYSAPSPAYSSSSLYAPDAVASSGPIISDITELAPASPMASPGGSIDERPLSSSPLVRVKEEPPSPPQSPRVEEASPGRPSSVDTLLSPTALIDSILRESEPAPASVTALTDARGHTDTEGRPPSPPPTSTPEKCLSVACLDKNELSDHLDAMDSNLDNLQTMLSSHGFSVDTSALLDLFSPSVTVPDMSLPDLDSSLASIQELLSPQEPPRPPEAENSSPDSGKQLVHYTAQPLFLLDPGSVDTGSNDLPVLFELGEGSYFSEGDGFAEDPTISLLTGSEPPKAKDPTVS
Chain of CRX (O43186 whole entry): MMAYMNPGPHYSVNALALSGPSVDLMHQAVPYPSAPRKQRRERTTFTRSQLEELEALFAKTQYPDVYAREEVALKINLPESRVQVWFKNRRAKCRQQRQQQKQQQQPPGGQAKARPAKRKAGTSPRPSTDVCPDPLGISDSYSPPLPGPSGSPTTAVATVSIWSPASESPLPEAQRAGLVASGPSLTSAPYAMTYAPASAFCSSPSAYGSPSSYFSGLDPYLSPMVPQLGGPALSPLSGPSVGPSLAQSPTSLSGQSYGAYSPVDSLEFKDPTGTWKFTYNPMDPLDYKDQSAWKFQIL

CTTCAA
binding signal (FEV): 1.33 fold enrichment (6-mer frequency, TF over GST control)
binding signal (ETV5): 1.28 fold enrichment (6-mer frequency, TF over GST control)
binding signal (HSF1): 1.38 fold enrichment (6-mer frequency, TF over GST control)
binding signal (SPIC): 1.32 fold enrichment (6-mer frequency, TF over GST control)
binding signal (ELF4): 1.29 fold enrichment (6-mer frequency, TF over GST control)
binding signal (ELK4): 1.52 fold enrichment (6-mer frequency, TF over GST control)
binding signal (ETV2): 1.46 fold enrichment (6-mer frequency, TF over GST control)
binding signal (ELF3): 1.37 fold enrichment (6-mer frequency, TF over GST control)
binding signal (CRX): 1.22 fold enrichment (6-mer frequency, TF over GST control)
binding signal (ETV1): 1.36 fold enrichment (6-mer frequency, TF over GST control)
binding signal (ERF): 1.41 fold enrichment (6-mer frequency, TF over GST control)
binding signal (ETV3L): 1.3 fold enrichment (6-mer frequency, TF over GST control)
binding signal (ETS2): 1.25 fold enrichment (6-mer frequency, TF over GST control)
binding signal (SPDEF): 1.34 fold enrichment (6-mer frequency, TF over GST control)
binding signal (ETV7): 1.27 fold enrichment (6-mer frequency, TF over GST control)
binding signal (ELF5): 1.32 fold enrichment (6-mer frequency, TF over GST control)
binding signal (ETV3): 1.29 fold enrichment (6-mer frequency, TF over GST control)
binding signal (ETV6): 1.39 fold enrichment (6-mer frequency, TF over GST control)
